Values joined by “and” are separate entries in the source; they are usually repeats but may differ in a detail not shown here. Equal entries are not always repeated. Where two headings read alike, the source gives them in different places.
Key:
TNIK = details: concentration: 1 μM, replicates: in singlicate; n = 1
TNK1 = details: concentration: 1 μM, replicates: in singlicate; n = 1
TNK2 = details: n = 1
TNNI3K = details: n = 1
TRKA = tested on: T1, TRKA; details: concentration: 1 μM, replicates: in singlicate; n = 1
T1 construct: gene NTRK1

TRKB = details: n = 1
TRKC = tested on: T2, TRKC; details: n = 1
T2 construct: gene NTRK3

TRPM6 = details: n = 1
TSSK1B = details: n = 1
TSSK3 = details: n = 1
[1] = concentration: 1 μM, replicates: in singlicate
[2] = concentration: 1 μM,replicates: in singlicate, 1 µM
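Also: KINOMEscan kinase panel screen.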

Row | SMILES | %Inh (TNIK) [%] | %Inh (TNK1) [%] | %Inh (TNK2; [1]) [%] | %Inh (TNNI3K; [1]) [%] | %Inh (TRKA) [%] | %Inh (TRKB; [1]) [%] | %Inh (TRKC; [1]) [%] | %Inh (TRPM6; [1]) [%] | %Inh (TSSK1B; [1]) [%] | %Inh (TSSK3; [1]) [%] | %Inh (TNK2; [2]) | %Inh (TNNI3K; [2]) | %Inh (TRKB; [2]) | %Inh (TRKC; [2]) | %Inh (TRPM6; [2]) | %Inh (TSSK1B; [2]) | %Inh (TSSK3; [2])
1 | O=C(Nc1ccccc1)Nc1cccc(Oc2ccc3nccn3n2)c1 | 7 | 23 | 0 | 0 | 0 | 0 | 27 | 0 | 0 | 0 | – | – | – | – | – | – | –
2 | CN1C(=O)C(Nc2ccc(Cl)c(C(=O)O)c2)=C(c2ccc(Cl)cc2)C1=O [SB-404290] | 13 | 13 | 0 | 0 | 0 | 0 | 22 | 10 | 0 | 0 | – | – | – | – | – | – | –
3 | Cc1cccc(-c2nc(Nc3ccc4[nH]ncc4c3)c3ccccc3n2)n1 [GW857175] | 4 | 0 | 10 | 0 | 52 | 12 | 17 | 19 | 72 | 51 | – | – | – | – | – | – | –
4 | O=C(Nc1ccc2c(c1)OCO2)NC1CCN(c2ccnc(Nc3ccc(F)cc3)n2)C1 (stereo not drawn) [GSK1379724] | 0 | 16 | 10 | 0 | 0 | 19 | 57 | 8 | 0 | 18 | – | – | – | – | – | – | –
5 | COc1ccc(Nc2nccc(NCCNC(=O)Nc3ccccc3F)n2)cc1 [GSK1379901] | 0 | 0 | 31 | 14 | 0 | 0 | 18 | 11 | 0 | 7 | – | – | – | – | – | – | –
6 | Fc1cccc(COc2nnc(-c3ccc4c(c3)CCO4)o2)c1 | 14 | 0 | 0 | 0 | 24 | 0 | 48 | 0 | 0 | 0 | – | – | – | – | – | – | –
7 | Clc1cc(Cl)cc(Nc2ccnc(Nc3cc(Cl)cc(Cl)c3)n2)c1 [GSK175726] | 0 | 0 | 12 | 6 | 19 | 0 | 0 | 0 | 0 | 10 | – | – | – | – | – | – | –
8 | Cn1cncc1-c1ccc2ncnc(Nc3ccc(OCc4ccccc4)cc3)c2c1 [GW320571] | 0 | 0 | 29 | 23 | 45 | 0 | 0 | 0 | 29 | 16 | – | – | – | – | – | – | –
9 | CN(C)CCN(C)C(=O)c1cc(-c2ccncc2)c(-c2ccc(Cl)c(O)c2)o1.Cl.Cl [SB-710397] | 51 | 2 | 0 | 17 | 0 | 43 | 35 | 27 | 24 | 24 | – | – | – | – | – | – | –
10 | CSc1nn2c(=O)cc(N3CCOCC3)nc2n1Cc1cccc(C(F)(F)F)c1C [GSK2363608] | 0 | 0 | – | – | 0 | – | – | – | – | – | 17% and 30% | 1% and 10% | 0% and 3% | 0% and 11% | 22% and 0% | 18% and 77% | 18% and 6%
11 | Fc1cc(Cl)ccc1Nc1ccnc2cc(-c3ccc(CN4CCCCC4)o3)ccc12 [GW560116] | 10 | 0 | 2 | 0 | 4 | 19 | 12 | 0 | 0 | 8 | – | – | – | – | – | – | –
12 | Nc1nc(-c2nccs2)c(-c2ccnc3ccccc23)s1 [GW693542] | 10 | 0 | 24 | 4 | 0 | 0 | 23 | 4 | 16 | 79 | – | – | – | – | – | – | –
13 | Cc1cccc(-c2nc(C)cc(Nc3ccncc3)n2)n1 [GSK257997] | 0 | 0 | 28 | 0 | 39 | 0 | 0 | 24 | 3 | 17 | – | – | – | – | – | – | –
14 | O=C(Nc1n[nH]c2nc(-c3nccs3)c(Br)cc12)C1CCCC1 [SB-742609] | 1 | 2 | 4 | 6 | 0 | 59 | 24 | 0 | 8 | 0 | – | – | – | – | – | – | –
15 | O=S(=O)(c1ccc(-c2ccnc3[nH]ccc23)cc1)N1CCCC1 [GSK846226] | 0 | 0 | 9 | 3 | 69 | 0 | 0 | 26 | 10 | 18 | – | – | – | – | – | – | –
16 | COC(=O)c1c(-c2ccccc2)c2cc(OC)ccc2c(=O)n1Cc1ccccc1 | 1 | 0 | 0 | 0 | 0 | 0 | 0 | 11 | 10 | 0 | – | – | – | – | – | – | –
17 | Cc1ccc(NC(=O)Nc2cccc(Cl)c2)cc1-c1ccc(C(=O)Nc2ccncc2)cc1 [GSK1398468] | 0 | 0 | 12 | 64 | 0 | 0 | 6 | 0 | 0 | 8 | – | – | – | – | – | – | –
18 | COc1ccccc1CNC(=O)c1cc(C(=O)c2ccccc2C)c[nH]1 [GSK364507] | 0 | 0 | 17 | 0 | 0 | 24 | 2 | 21 | 16 | 6 | – | – | – | – | – | – | –

Source: PMC5540273 (PLoS ONE, 2017)
